# Reference: PubChem BioAssay (EPA / NIEHS)
# A structure can be active in one record and inactive in another. Active and inactive are the calls of the source. The calls were made as follows: active = hit-call score of the fitted dose curve at least 0.9, where 1 is the maximum; inactive = score below 0.9.
# Read-out: Urokinase-type plasminogen activator receptor (uPAR), PLAUR (gene 5329)
# Test: BSK_CASM3C_uPAR: BioMAP Diversity Plus: CASM3C Assay for Urokinase-type plasminogen activator receptor (uPAR) Biomarker Activity (AID 2283054);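 also: cell-surface uPAR protein level quantified by ELISA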
# Settings: primary human coronary artery smooth muscle cells; actives raise or lower the signal
SMILES,outcome,AC50
CCn1c2ccccc2c2cc(N)ccc21,inactive,–
Cc1ccc(Nc2ccc(O)c3c2C(=O)c2ccccc2C3=O)cc1,inactive,–
Cc1ccc(O)c(C(C)(C)C)c1,–,20 µM (active)
CCCCCCCCCCCCCCCCCC(=O)OCC(CC)CCCC (centres undefined),inactive,–
CCCCC(CC)COCCC#N (centres undefined),inactive,–
C[C@H]1C[C@@H]2[C@H]([C@@H](O)C[C@@]3(C)[C@H]2CC[C@]3(O)C(=O)CO)[C@@]2(C)C=CC(=O)C=C12,inactive,1.2 µM (active)
O=P(c1ccccc1)(c1ccccc1)c1ccccc1,inactive,–
CC(C)Oc1ccccc1O,inactive,–
CC(=O)/C=C/C1=C(C)CCCC1(C)C,inactive,–
CC[Si](OC(C)=O)(OC(C)=O)OC(C)=O,inactive,–
CNC[C@H](O)c1cccc(O)c1,inactive,–
O=[N+]([O-])c1cc(C(F)(F)F)ccc1Cl,inactive,–
CCCCCCCCCC=O,inactive,–
COc1cc(C=O)ccc1OC(=O)C(C)C,inactive,5.27 µM (active)
Nc1cc([N+](=O)[O-])ccc1O,inactive,–
CCc1c(C)cc(N)c(CC)c1N,inactive,–
C=C(C)C(=O)O[C@H]1C[C@@H]2CC[C@@]1(C)C2(C)C,–,9.04 µM (active)
CC(=O)O[C@]1(C(C)=O)CC[C@H]2[C@@H]3C[C@H](C)C4=CC(=O)CC[C@]4(C)[C@H]3CC[C@@]21C,inactive,–
CC1COc2ccccc2N1C(=O)C(Cl)Cl (centres undefined),–,7.08 µM (active)
CC(C)(COC(=O)c1ccccc1)COC(=O)c1ccccc1,inactive,–
CC(C)c1ccc(C(C)C)cc1,–,20 µM (active)
CCC(=O)OCc1ccccc1,inactive,–
